# The campaign covered roughly 69,000 compounds. About 1,000 (1.4%) showed an effect of 50% or more. The list comes from a sample in which strong results are over-represented; it also holds similar structures and randomly drawn compounds.
# Test system: Leishmania donovani
# Assay: Leishmania intramacrophage assay
# Type: functional, organism-based
# Set-up: scale not given: in the data most compounds retested in dose-response had high values
compound,measurement,setting,value
CCOc1ccccc1C1=CCN(C(=O)C2CCN(C)C(=O)C2)CC1 (stereo unspecified),Percent Effect,30 µM,-1.516%
O=C1CC(NCc2cccc(O)c2)CN1CCc1cccc(Cl)c1 (stereo unspecified),Percent Effect,"30.3 µM, […]",24.84%
Cc1nnc(NC(=O)C2CSCN2C(=O)C2CCCC2)s1 (stereo unspecified),Percent Effect,"30.3 µM, […]",-31.76%
O=C(O)c1cc(-c2ccn(CC3CC3)n2)n2ccccc12,Percent Effect,"30.3 µM, […]",20%
O=C(c1cc(-c2ccn(CC3CC3)n2)n2ccccc12)N1CCCO1,Percent Effect,"30.3 µM, […]",27.45%
O=C(c1cc(-c2ccn(CC3CC3)n2)n2ccccc12)N1CCOCC1,Percent Effect,"30.3 µM, […]",88.37%
O=C(c1ccc(NCc2ccco2)nc1)N1CCc2ccccc21,Percent Effect,"30.3 µM, […]",-1.41%
CC(=O)NC1CCCc2c1[nH]c1ccc(F)cc21 (stereo unspecified),Percent Effect,"30.3 µM, […]",4.787%
Fc1ccc2[nH]c3c(c2c1)CCN1C(c2ccccn2)N2CCC31CC2 (stereo unspecified),Percent Effect,"30.3 µM, […]",22.17%
Fc1ccc2[nH]c3c(c2c1)CCN1C(c2ccncc2)N2CCC31CC2 (stereo unspecified),Percent Effect,"30.3 µM, […]",86.05%
O=C(OCc1ccccc1)N1CC[C@H]2CC(CO)O[C@@H]2C1 (stereo partly specified),Percent Effect,"30.3 µM, […]",-47.27%
CN1CCC(n2nc(Cc3cccc(Cl)c3)nc2Cn2ccnc2)CC1,Percent Effect,"30.3 µM, […]",15.54%
Cc1noc(C)c1CCCNC(=O)C1CCN(C(=O)C2CC2)CC1,Percent Effect,"30.3 µM, […]",-2.423%
CC(C)Cc1noc(C2CCCN(C(=O)CCc3cnn(C)c3)C2)n1 (stereo unspecified),Percent Effect,"30.3 µM, […]",5.747%
CCCN1CCC(Nc2cc(-c3ccccc3)ccc2OC)CC1,Percent Effect,"30.3 µM, […]",94.4%
CCCN1CCC(NC(=O)Nc2ccc(OC)c(OC)c2)CC1,Percent Effect,"30.3 µM, […]",8.2%
CCCN1CCC(NC(=O)c2csc(C)c2-c2ccccc2)CC1,Percent Effect,"30.3 µM, […]",11.13%
Cc1ccc(C2CCCN(C(=O)c3cnn(C)c3)C2)nc1 (stereo unspecified),Percent Effect,"30.3 µM, […]",-15.16%
O=C(c1cc(Cl)ccc1F)N1CCCC1Cn1cccn1 (stereo unspecified),Percent Effect,30 µM,-22.81%
COc1cc(NCc2ccncc2)c(-c2nn[nH]n2)cc1OC,Percent Effect,"30.3 µM, […]",-13.14%
COCCN1C(=O)CCC12CCN(C(=O)CNC(C)=O)CC2,Percent Effect,"30.3 µM, […]",21.99%
COc1cc(-c2cc(C3CCOC3)c(C#N)c(N)n2)ccc1O (stereo unspecified),Percent Effect,"30.3 µM, […]",14.88%
COCC(=O)NCc1cnc(C)nc1-c1cn(C)c2ccc(OC)cc12,Percent Effect,"30.3 µM, […]",7.699%
COc1ccc2c(c1)c(-c1nc(C)ncc1CN)cn2C,Percent Effect,"30.3 µM, […]",49%
COc1ccc2c(c1)c(-c1nc(N(C)C)ncc1CN)cn2C,Percent Effect,"30.3 µM, […]",97.85%
Cc1ccccc1C(C)NC(=O)CN1CCN(Cc2ccc(Br)s2)CC1 (stereo unspecified),Percent Effect,"30.3 µM, […]",-13.55%
CCn1cc(NC(=O)NCc2ccc3c(c2)OCO3)cn1,Percent Effect,30 µM,18.35%
O=C(NC1CC(F)(F)C1)[C@]12COC[C@H]1CN(Cc1ccccc1)C2.O=C(O)C(F)(F)F,Percent Effect,"30.3 µM, […]",18.84%
O=C(NC1CC(F)(F)C1)[C@]12COC[C@H]1CN(Cc1ccsc1)C2,Percent Effect,"30.3 µM, […]",55.66%
Cc1ncsc1CN1C[C@@H]2COC[C@]2(C(=O)NC2CC(F)(F)C2)C1.O=C(O)C(F)(F)F,Percent Effect,"30.3 µM, […]",30.87%
CNS(=O)(=O)c1cccc(C(C)NCc2ccc(C)c(C)c2)c1 (stereo unspecified),Percent Effect,"30.3 µM, […]",17.01%
Cl.Cl.O=C([C@@H]1CSCN1)N1CC2(CCNCC2)c2cc(Cl)ccc21,Percent Effect,"30.3 µM, […]",30.82%
CC(C)C[C@H](N)C(=O)N1CC2(CCNCC2)c2cc(Cl)ccc21.Cl.Cl,Percent Effect,"30.3 µM, […]",94.41%
C[C@@H](N)C(=O)N1CC2(CCNCC2)c2cc(Cl)ccc21.Cl.Cl,Percent Effect,"30.3 µM, […]",18.29%
Cc1ccc2c(c1)C1(CCNCC1)CN2C(=O)C(C)C,Percent Effect,"30.3 µM, […]",17.68%
Cl.Cl.O=C([C@H]1CCCN1)N1CC2(CCNCC2)c2cc(Cl)ccc21,Percent Effect,"30.3 µM, […]",35.2%
CN(C)C(=O)N1CC2(CCNCC2)c2cc(Cl)ccc21.Cl,Percent Effect,"30.3 µM, […]",-49.76%
Cl.O=C(c1ccccc1F)N1CC2(CCNCC2)c2cc(Cl)ccc21,Percent Effect,"30.3 µM, […]",46.46%
CCOC(=O)N1CC2(CCNCC2)c2cc(Cl)ccc21.Cl,Percent Effect,"30.3 µM, […]",67.51%
CCc1noc(C)c1C(=O)N(C)Cc1ncc(C)c(OC)c1C,Percent Effect,"30 µM, 30.03 µM",17.33%
CN(CCCC#N)C1CCCN(Cc2noc(C3CC3)n2)C1 (stereo unspecified),Percent Effect,"30 µM, 30.03 µM",35.66%
Cc1cccnc1CC(C)N(C)C(=O)c1cccs1 (stereo unspecified),Percent Effect,"30.3 µM, […]",22.03%
CNC(=O)c1cnc(/C=C/c2cc(OC)c(O)c(OC)c2)s1,Percent Effect,"30.3 µM, […]",3.705%
CCn1cc(NC(=O)C(C)n2ncc(Cl)c2C)c(C(=O)NCC(C)C)n1 (stereo unspecified),Percent Effect,"30.3 µM, […]",23.51%
CC(Oc1ccc2c(c1)OCO2)C(=O)N1CCC(N2CCCC2)CC1 (stereo unspecified),Percent Effect,"30.3 µM, […]",30.73%
CCN(Cc1nonc1C)C(=O)c1ccc(Br)o1,Percent Effect,"30.3 µM, […]",25.68%
O=C(O)C(F)(F)F.O=C1[C@H]2CN(CC3CCOCC3)C[C@H]2CN1Cc1cccc(F)c1,Percent Effect,"30.3 µM, […]",2.876%
CN1CCC2(CCCN(c3nccc(C(F)(F)F)n3)C2)CC1.O=C(O)C(F)(F)F,Percent Effect,"30.3 µM, […]",21.14%
O=C(O)C(F)(F)F.O=C(O)C(F)(F)F.c1cnc(N2CCCC3(CCN(c4ncccn4)C3)C2)nc1 (stereo unspecified),Percent Effect,"30.3 µM, […]",12.64%
CC(C)N1CCC2(CCCN(c3nccc(C(F)(F)F)n3)C2)CC1.O=C(O)C(F)(F)F,Percent Effect,"30.3 µM, […]",54.65%
O=C(c1ccccc1OCC1CC1)N1CCCC(n2ccnc2)C1 (stereo unspecified),Percent Effect,"30 µM, 30.03 µM",5.028%
Cc1cc(C)n(C2=NC(NCCC(C)C)c3c(sc4c3CCCC4)N2)n1 (stereo unspecified),Percent Effect,"30.3 µM, […]",29.71%
Cc1cc(C)n(-c2nc(NCCCO)c3c4c(sc3n2)CCCC4)n1,Percent Effect,"30.3 µM, […]",97.76%
Cc1nc(CN2CCCC2C(=O)OCc2ccccc2)oc1C (stereo unspecified),Percent Effect,"30.3 µM, […]",0.6047%
c1ccc(-c2noc(CN3CCC(c4ccn[nH]4)CC3)n2)cc1,Percent Effect,"30 µM, 30.03 µM",52.27%
O=C1NCCN1C1CCN(Cc2nc(-c3ccc(F)cc3)no2)CC1,Percent Effect,30 µM,36.95%
c1cc(C2CCN(Cc3nc(C4CC4)no3)CC2)[nH]n1,Percent Effect,"30.3 µM, […]",12.31%
Cc1ccc(-c2noc(CN3CCC(c4ccn[nH]4)CC3)n2)cc1,Percent Effect,"30.3 µM, […]",12.54%
CC1COCCN1Cc1nc(-c2ccc(F)cc2)no1 (stereo unspecified),Percent Effect,30 µM,12.83%
Cc1ccccc1-c1noc(CN2CCC(c3ccn[nH]3)CC2)n1,Percent Effect,"30.3 µM, […]",-17.93%
c1ccc(-c2cc(CN3CCC(c4ccn[nH]4)CC3)on2)cc1,Percent Effect,"30 µM, 30.03 µM",56.61%
Cc1cccc(-c2noc(CN3CCC(c4ccn[nH]4)CC3)n2)c1,Percent Effect,"30.3 µM, […]",43.8%
Fc1ccc(-c2noc(CN3CCC(c4cc[nH]n4)CC3)n2)cc1,Percent Effect,"30.3 µM, […]",54.52%
CC(C)c1cc(C(=O)NCCc2nc(-c3ccncc3)n[nH]2)[nH]n1,Percent Effect,"30.3 µM, […]",-0.4105%
Cc1cc(SC(C)(C)C)ccc1NC(C)C(=O)NC(N)=O (stereo unspecified),Percent Effect,"30.3 µM, […]",-16.97%
Cc1nc(C2CCCC2)sc1C(N)=O,Percent Effect,"30.3 µM, […]",-15.57%
Cc1cnn(CC2CCCN2c2ncnc3ccsc23)c1 (stereo unspecified),Percent Effect,30 µM,46.26%
CCCNC(=O)COc1cccc(-c2nc(C(C)C)no2)c1,Percent Effect,"30.3 µM, […]",13.17%
CCC(Nc1nc(CCN)nc2ccccc12)c1cc(C)ccn1 (stereo unspecified),Percent Effect,"30.3 µM, […]",19.32%
NCCc1nc(N[C@@H](CO)c2ccccc2)c2ccccc2n1,Percent Effect,"30.3 µM, […]",7.922%
CCC(Nc1nc(CCN)nc2ccccc12)c1cccs1 (stereo unspecified),Percent Effect,"30.3 µM, […]",67.47%
CC1c2ncc(Cn3cccn3)n2CCN1S(=O)(=O)C1CC1 (stereo unspecified),Percent Effect,"30.3 µM, […]",4.524%
Cc1ccc2oc(CN3CCC(C(=O)O)(n4ccnc4)CC3)c(C)c2c1,Percent Effect,"30.3 µM, […]",21.21%
CN(C)C[C@@H]1C[C@@H]2CN(Cc3nccn3C)CC[C@@H]2N1CC1CC1,Percent Effect,"30.3 µM, […]",27%
CCC(=O)N1CCN(c2ncnc3cc4c(cc23)OCCO4)CC1,Percent Effect,"30.3 µM, […]",-95.64%
CC(C)C(=O)N1CCN(c2ncnc3cc4c(cc23)OCCO4)CC1,Percent Effect,"30.3 µM, […]",56.87%
CC(=O)N1CCN(c2ncnc3cc4c(cc23)OCCO4)CC1,Percent Effect,"30.3 µM, […]",39.4%
COc1cc2cc(C(=O)N[C@@H](C)C(=O)O)n(C)c2c(OC)c1OC,Percent Effect,"30 µM, 30.03 µM",2.156%
O=C(c1cccnc1)N1CCc2onc(CN3CCCC3)c2C1,Percent Effect,"30.3 µM, […]",14.82%
Cc1nnc2n1CCN(CC(O)CN1CCC(C)CC1)C2 (stereo unspecified),Percent Effect,"30.3 µM, […]",33.92%
CCC(CN1CCCC1)n1cncc1-c1cnn(-c2ccc(F)cc2)c1.Cl (stereo unspecified),Percent Effect,"30.3 µM, […]",14.1%
COc1c(C)cnc(CN(C)C2CCN(C3CCOCC3)CC2)c1C,Percent Effect,"30.3 µM, […]",38.73%
COc1c(C)cnc(CN(C)C2CCCCC2)c1C,Percent Effect,"30.3 µM, […]",77.94%
COc1c(C)cnc(CN(C)C2CCOC3(CCOCC3)C2)c1C (stereo unspecified),Percent Effect,"30.3 µM, […]",5.753%
CC(Cn1cccn1)C(=O)N1CCCN(Cc2cscn2)CC1 (stereo unspecified),Percent Effect,"30.3 µM, […]",10.45%
O=C(c1cccs1)N1CCc2c(nc(N3CCCC3)[nH]c2=O)C1,Percent Effect,"30.3 µM, […]",-25.29%
CN(C)C(=O)C1CCN(Cn2nc(-c3ccc(F)cc3)oc2=O)CC1,Percent Effect,30 µM,-5.064%
c1cnnc(N2CCCC(NCc3nc(-c4ccsc4)no3)C2)c1 (stereo unspecified),Percent Effect,"30.3 µM, […]",12.92%
CN1CCN(c2ncc(CNCCCc3cccc(F)c3)cn2)CC1,Percent Effect,"30.3 µM, […]",20.79%
CC(NCc1ccncc1)c1ccc(N2CCN(C)CC2)c(F)c1.Cl (stereo unspecified),Percent Effect,"30.3 µM, […]",-0.6983%
CC(NCc1cnc(N2CCN(C)CC2)nc1)c1ccc(F)cc1 (stereo unspecified),Percent Effect,"30.3 µM, […]",58.55%
Cc1ccc2c(c1)C(NCc1nccn1Cc1ccccc1)CCCO2 (stereo unspecified),Percent Effect,"30.3 µM, […]",23.59%
c1ccc(Cn2ccnc2CNC2CCCOc3ccccc32)cc1 (stereo unspecified),Percent Effect,"30.3 µM, […]",4.41%
Cc1cccc2c1OCCCC2NCc1nccn1Cc1ccccc1 (stereo unspecified),Percent Effect,"30.3 µM, […]",82.89%
Cn1ccnc1CNC1CCCOc2c1ccc1ccccc21 (stereo unspecified),Percent Effect,"30.3 µM, […]",20.1%
Cc1ccc2c(c1)OCCCC2NCc1nccn1CC(C)C (stereo unspecified),Percent Effect,"30.3 µM, […]",9.865%
Cc1ccc2c(c1)OCCCC2NCc1nccn1Cc1ccccc1 (stereo unspecified),Percent Effect,"30.3 µM, […]",50.6%
Cc1noc([C@@]23CCO[C@@H]2CCN(C(=O)CCC(C)C)C3)n1,Percent Effect,"30.3 µM, […]",-4.868%
COCCN(CCC#N)S(=O)(=O)c1ccc(F)cc1Cl,Percent Effect,"30.3 µM, […]",-7.04%
Cc1nc(CNC(=O)Cn2nc(-c3ccc(F)cc3)oc2=O)cs1,Percent Effect,"30 µM, 30.03 µM",-4.773%
COc1ccc(-c2cn(CCSc3ncn[nH]3)nn2)cn1,Percent Effect,"30.3 µM, […]",35.9%

# Reference: ChEMBL document CHEMBL3988442, “University of Dundee, Small-Polar-MMV Screening Library” (2021)
